This passage reports outcome and AC50 results from PubChem BioAssay (EPA / NIEHS).

The structures appear in SMILES notation. Values joined by “and” are separate entries in the source; they are usually repeats but may differ in a detail not shown here. Equal values may be shown once. A structure can be active in one record and inactive in another. Active and inactive are the calls of the source. Rule for the calls: active = hit-call score of the fitted dose curve at least 0.9, where 1 is the maximum; inactive = score below 0.9.

Read-out in assay [1]: urokinase Plasminogen Activator (uPA), PLAU (gene 5328)
As to the kind of experiment: BSK_BF4T_uPA: BioMAP Diversity Plus: BF4T Assay for urokinase Plasminogen Activator (uPA) Biomarker Activity (AID 2284275). The conditions noted are these: primary human bronchial epithelial cells with fibroblasts. In short, it runs like this:
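Co-culture of human bronchial epithelial cells and dermal fibroblasts; uPA quantified by ELISA 24 hours after dosing, fitted relative to DMSO. Parallel SRB total-protein staining assessed overt cytotoxicity.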

Read-out in assay [2]: Matrix Metallopeptidase 9 (MMP9), MMP9 (gene 4318)
As to the kind of experiment: BSK_BF4T_MMP9: BioMAP Diversity Plus: BF4T Assay for Matrix Metallopeptidase 9 (MMP9) Biomarker Activity (AID 2284276). The following applies: primary human bronchial epithelial cells with fibroblasts. In short, it runs like this: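 Co-culture of human bronchial epithelial cells and dermal fibroblasts dosed for 24 h; MMP-9 quantified by ELISA and fitted upward versus DMSO. Cytotoxicity monitored in parallel cultures by SRB total-protein staining at the biomarker time point.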

Read-out in assay [3]: Interleukin-8 (IL8), CXCL8 (gene 3576)
In words: BSK_IMphg_IL8: BioMAP Diversity Plus: IMphg Assay for Interleukin-8 (IL8) Biomarker Activity (AID 2284277). The conditions noted are these: primary human endothelial cells with macrophages. In short, it runs like this:
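Co-culture of human venular endothelial cells and macrophages exposed to chemicals for 24 h; IL-8 quantified by ELISA and compared against the DMSO baseline, with SRB total-protein staining in parallel cultures for cytotoxicity.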

Read-out in assay [4]: Intercellular Adhesion Molecule 1 (ICAM1), ICAM1 (gene 3383)
In words: BSK_BE3C_ICAM1: BioMAP Diversity Plus: BE3C Assay for Intercellular Adhesion Molecule 1 (ICAM1) Biomarker Activity (AID 2284278).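 For outcome: cell-surface ICAM-1 protein level quantified by ELISA.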 The conditions noted are these: primary human bronchial epithelial cells. The method in brief: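 Measured by ELISA: ICAM-1 expressed by primary human bronchial epithelial cells 24 h after compound treatment, with upward-direction fitting versus DMSO vehicle.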

Read-out in assay [5]: Interferon-inducible T-cell alpha chemoattractant (ITAC), CXCL11 (gene 6373)
As to the kind of experiment: BSK_BE3C_ITAC: BioMAP Diversity Plus: BE3C Assay for Interferon-inducible T-cell alpha chemoattractant (ITAC) Biomarker Activity (AID 2284279). The following applies: primary human bronchial epithelial cells. In short, it runs like this: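 Steps: dose human bronchial epithelial cells with chemical; incubate 24 h; measure I-TAC by ELISA; fit endpoint in positive direction against DMSO control. Cytotoxicity was checked in parallel cultures by SRB staining at harvest.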

Read-out in assay [6]: Epidermal growth factor receptor (EGFR), EGFR (gene 1956)
As to the kind of experiment: BSK_BE3C_EGFR: BioMAP Diversity Plus: BE3C Assay for Epidermal growth factor receptor (EGFR) Biomarker Activity (AID 2284281). The conditions noted are these: primary human bronchial epithelial cells. In short, it runs like this:
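Compound is added to human bronchial epithelial cells, cells incubate 24 h, then EGFR is detected by ELISA. Values reflect positive-direction fitting relative to DMSO.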

Read-out in another assay: KRT18 (gene 3875)
In words: BSK_BE3C_Keratin818: BioMAP Diversity Plus: BE3C Assay for Keratin 818 Biomarker Activity (AID 2284282). The conditions noted are these: primary human bronchial epithelial cells. In short, it runs like this:
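BE3C: human bronchial epithelial primary cells, 24 h exposure, Keratin 8/18 ELISA; DMSO = negative control/baseline; cytotoxicity by parallel SRB stain (0.1% SRB after 10% TCA fixation, 560 nm).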

Read-out in assay [7]: Matrix Metallopeptidase 9 (MMP9), MMP9 (gene 4318)
As to the kind of experiment: BSK_BE3C_MMP9: BioMAP Diversity Plus: BE3C Assay for Matrix Metallopeptidase 9 (MMP9) Biomarker Activity (AID 2284283). The conditions noted are these: primary human bronchial epithelial cells. The method in brief:
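Human primary bronchial epithelial cells exposed 24 h to compound. MMP9 quantified by ELISA. SRB total-protein staining of parallel cultures assesses cytotoxicity. Positive-direction fit relative to DMSO.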

Read-out in assay [8]: Plasminogen activator inhibitor-1 (PAI1), SERPINE1 (gene 5054)
As to the kind of experiment: BSK_CASM3C_PAI1: BioMAP Diversity Plus: CASM3C Assay for Plasminogen activator inhibitor-1 (PAI1) Biomarker Activity (AID 2284284).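 Note: PAI-1 protein level measured by ELISA 24 h after dosing.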 The conditions noted are these: primary human coronary artery smooth muscle cells.

Read-out in assay [9]: Vascular cell adhesion molecule 1 (VCAM1), VCAM1 (gene 7412)
In words: BSK_IMphg_VCAM1: BioMAP Diversity Plus: IMphg Assay for Vascular cell adhesion molecule 1 (VCAM1) Biomarker Activity (AID 2284286). The following applies: primary human endothelial cells with macrophages. The method in brief: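 Human venular endothelial cells co-cultured with macrophages; VCAM-1 quantified by ELISA 24 h after dosing, fitted in the positive direction against DMSO. Cytotoxicity was checked in parallel cultures by SRB total-protein staining (0.1% SRB after 10% TCA fixation, 560 nm).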

Read-out in assay [10]: Intercellular Adhesion Molecule 1 (ICAM1), ICAM1 (gene 3383)
In words: BSK_hDFCGF_ICAM1: BioMAP Diversity Plus: hDFCGF Assay for Intercellular Adhesion Molecule 1 (ICAM1) Biomarker Activity (AID 2284287). The conditions noted are these: primary human foreskin fibroblasts. In short, it runs like this: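 Primary human foreskin fibroblasts (hDFCGF system) dosed with chemical; ICAM-1 quantified by ELISA at 24 h relative to DMSO. Parallel SRB total-protein staining to assess overt cytotoxicity.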

Read-out in the next assay: CD40, CD40 (gene 958)
In words: BSK_IMphg_CD40: BioMAP Diversity Plus: IMphg Assay for CD40 Biomarker Activity (AID 2284288). The conditions noted are these: primary human endothelial cells with macrophages. The method in brief: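 Venular endothelial cells co-cultured with macrophages (human primary), CD40 measured by ELISA 24 h after dosing. Positive-direction fit vs DMSO baseline; cytotoxicity tracked by SRB total-protein staining in parallel cultures.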

Read-out in assay [11]: TIMP metallopeptidase inhibitor 2 (TIMP2), TIMP2 (gene 7077)
As to the kind of experiment: BSK_hDFCGF_TIMP2: BioMAP Diversity Plus: hDFCGF Assay for TIMP metallopeptidase inhibitor 2 (TIMP2) Biomarker Activity (AID 2284289). The conditions noted are these: primary human foreskin fibroblasts. In short, it runs like this: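 Primary human foreskin fibroblasts in the hDFCGF system, dosed for 24 h; TIMP-2 level measured by ELISA, fitted in the positive direction against DMSO; cytotoxicity checked in parallel by sulforhodamine B total protein staining.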

Read-out in assay [12]: Interleukin-1 alpha (IL1a), IL1A (gene 3552)
As to the kind of experiment: BSK_IMphg_IL1a: BioMAP Diversity Plus: IMphg Assay for Interleukin-1 alpha (IL1a) Biomarker Activity (AID 2284290). The conditions noted are these: primary human endothelial cells with macrophages. In short, it runs like this: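 Human venular endothelial cells co-cultured with macrophages, IMphg system. IL-1α is measured by ELISA 24 h after dosing and fitted in the positive direction against DMSO. Cytotoxicity is assessed by SRB staining of parallel cultures.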

Read-out in assay [13]: E-selectin (Homo sapiens) (UniProt P16581)
As to the kind of experiment: BSK_IMphg_ESelectin: BioMAP Diversity Plus: IMphg Assay for Eselectin Biomarker Activity (AID 2284291). The following applies: primary human endothelial cells with macrophages. The method in brief:
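Human venular endothelial cell–macrophage co-culture, E-selectin measured by ELISA 24 h after chemical dosing. Signal fitted in the positive direction against DMSO as negative control and baseline.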

Assay [14] can be described thus: BSK_IMphg_SRB: Viability Assessment in the BioMAP Diversity Plus: IMphg Assay (AID 2284292).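 Note: measured one day after compound addition.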 The conditions noted are these: primary human endothelial cells with macrophages. The method in brief: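 Human venular endothelial cells with macrophages, 24 h after chemical dosing; total protein by 0.1% SRB staining after 10% TCA fixation, read at 560 nm. Positive-direction fitting versus DMSO baseline.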

Read-out in assay [15]: Macrophage colony-stimulating factor (MCSF), CSF1 (gene 1435)
In words: BSK_IMphg_MCSF: BioMAP Diversity Plus: IMphg Assay for Macrophage colony-stimulating factor (MCSF) Biomarker Activity (AID 2284293). The following applies: primary human endothelial cells with macrophages. In short, it runs like this: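 Co-culture of human venular endothelial cells and macrophages, 24 hours of chemical exposure. M-CSF quantified by ELISA, with parallel SRB total-protein staining for cytotoxicity; activity fitted relative to DMSO.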

Read-out in assay [16]: Interleukin-10 (IL10), IL10 (gene 3586)
In words: BSK_IMphg_IL10: BioMAP Diversity Plus: IMphg Assay for Interleukin-10 (IL10) Biomarker Activity (AID 2284294). The conditions noted are these: primary human endothelial cells with macrophages. In short, it runs like this:
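Human venular endothelial cells cocultured with macrophages, dosed 24 h; IL-10 measured by ELISA, activity relative to DMSO. Cytotoxicity assessed in parallel cultures by sulforhodamine B total-protein staining.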

Read-out in assay [17]: Thrombomodulin, THBD (gene 7056)
As to the kind of experiment: BSK_LPS_Thrombomodulin: BioMAP Diversity Plus: LPS Assay for Thrombomodulin Biomarker Activity (AID 2284296). The following applies: primary human HUVEC with PBMC. In short, it runs like this: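 Human umbilical vein endothelial cells co-cultured with PBMC and stimulated with LPS; cell-surface thrombomodulin measured by ELISA 24 hours after compound. Gain or loss versus DMSO; cytotoxicity checked by SRB staining in parallel cultures.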

Chain of E-selectin (Homo sapiens) (P16581 whole entry, looked up): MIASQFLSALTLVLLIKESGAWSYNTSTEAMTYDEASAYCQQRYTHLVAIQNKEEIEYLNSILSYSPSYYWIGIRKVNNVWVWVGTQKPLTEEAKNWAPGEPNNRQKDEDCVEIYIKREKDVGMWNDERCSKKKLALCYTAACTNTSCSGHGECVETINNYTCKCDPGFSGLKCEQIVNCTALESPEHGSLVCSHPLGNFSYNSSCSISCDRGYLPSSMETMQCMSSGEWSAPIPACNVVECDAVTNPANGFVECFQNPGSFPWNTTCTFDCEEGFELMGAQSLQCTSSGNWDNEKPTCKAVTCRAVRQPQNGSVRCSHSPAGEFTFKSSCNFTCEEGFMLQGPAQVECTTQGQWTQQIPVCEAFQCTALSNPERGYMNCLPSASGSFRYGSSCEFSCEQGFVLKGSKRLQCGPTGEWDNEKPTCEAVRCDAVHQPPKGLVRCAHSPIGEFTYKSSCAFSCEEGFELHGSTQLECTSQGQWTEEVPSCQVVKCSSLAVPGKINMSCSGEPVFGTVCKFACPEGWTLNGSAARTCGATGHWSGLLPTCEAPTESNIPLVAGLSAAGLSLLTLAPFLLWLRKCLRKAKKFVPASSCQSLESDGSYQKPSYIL

As for `O=P(O)(O)CCC(F)(F)C(F)(F)C(F)(F)C(F)(F)C(F)(F)C(F)(F)F`, the result in assay [1], in assay [2], in assay [3], in [4], in [5] and in assay [6] was inactive. In addition, the outcome with KRT18 (gene 3875) was “inactive”; in assay [7] it was “inactive”; in [8], “inactive”; in [9] it was “inactive”; in assay [10], “inactive”; with CD40, CD40 (gene 958), “inactive”. Also, the outcome in assay [11], in assay [12], in [13], in [14], in assay [15] and in assay [16] was inactive. Besides, in assay [17], the outcome was inactive. Moreover, in assay [17], the AC50 was 219 nM (active).

With `O=C(CC(=O)C(F)(F)C(F)(F)C(F)(F)F)c1cccs1`, the AC50 is 46.4 µM (active) and 35.8 µM (active) in assay [1]; 28.8 µM (active) and 22.4 µM (active) in assay [2]; 22.4 µM (active) in [3]; 42.2 µM (active) and 35.1 µM (active) in assay [4]; 24.7 µM (active) and 24.1 µM (active) in assay [5]; 30 µM (active) and 20.5 µM (active) in assay [6]. For the same molecule, the AC50 is 10.8 µM (active) and 14.7 µM (active) in the assay with KRT18 (gene 3875); 18.5 µM (active) in assay [7]; 50.5 µM (active) and 43.4 µM (active) in assay [9]; 7.8 µM (active) in [11]; 47.6 µM (active) in assay [12]; 40.3 µM (active) and 42 µM (active) in assay [13]. Further, the AC50 in assay [14] was 44.9 µM (active) and 39.7 µM (active); in assay [16], 22 µM (active) and 29.2 µM (active); in assay [17], 55.5 µM (active) and 54.2 µM (active). For the same molecule, the outcome in [3] is “inactive”; in assay [8] it was “inactive”; in [10] it was “inactive”; with CD40, CD40 (gene 958) it was “inactive”; in assay [11], “inactive”; in [12], “inactive”. The outcome in assay [15] was inactive.

Regarding `Oc1c(Cl)cc(Cl)cc1Sc1cc(Cl)cc(Cl)c1O`, the AC50 in assay [4] is 5.56 µM (active) and 6.58 µM (active); in [5], 3.3 µM (active) and 3.57 µM (active); in assay [6], 4.89 µM (active) and 4.9 µM (active); with KRT18 (gene 3875), 9.64 µM (active) and 7.03 µM (active); in assay [7], 2.09 µM (active) and 1.25 µM (active); in [8], 18.3 µM (active). Moreover, the half-maximal activity concentration (AC50) in assay [10] was 2.56 µM (active) and 2.73 µM (active); in assay [11] it was 2.33 µM (active) and 1.67 µM (active). The result in [8] and in [17] was inactive.

On to `OCC(F)(F)C(F)(F)C(F)(F)C(F)(F)C(F)(F)C(F)(F)C(F)(F)C(F)(F)C(F)(F)C(F)(F)C(F)(F)F`, for which the outcome in assay [1], in [2], in assay [3], in assay [4], in assay [5] and in assay [6] was inactive. For the same molecule, the outcome (with KRT18 (gene 3875); in assay [8]; in assay [9]; in assay [10]; in assay [11]; in [12]) was inactive. In addition, the result in assay [14], in assay [15], in assay [16] and in assay [17] was inactive. Further, the AC50 in [3] was 0.216 µM (active); in assay [7], 229 nM (active) and 222 nM (active); with CD40, CD40 (gene 958), 1.35 µM (active); in assay [13], 155 nM (active) and 396 nM (active); in assay [16], 835 nM (active).

For orientation: AC50 means the midpoint of the concentration-response curve, whichever way the signal moves.
